# Measured values from PubChem BioAssay (NCATS).
# Inconclusive results are not listed. A call without a number means that no potency is given here. Activity calls are given as the source filed them. Unless noted, the call rests on the fitted dose curve; in most records, active means well fitted curve in the direction sought with a large enough effect; inconclusive means small, poorly fitted or top-dose-only effect, or another doubt; inactive means no such curve, though single readings can be large; an effect the other way counts as inactive or inconclusive.
# Tests used:
# [1] = NCATS anti-infectives library activity on HEK293 viability as a counter-qHTS vs the C. elegans viability qHTS (AID 1745854)
# Method in brief: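 CellTiter-Glo luminescence, read on a CCD imager, scored viability of HEK293 cells after 24 hr compound exposure at 37C. Library tested in several concentrations, 1:5 steps, up to 41.7 uM; digitonin served as control.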
# [2] = qHTS assay to identify inhibitors of the type 1 interferon - major histocompatibility complex class I in skeletal muscle: Counter screen cell viability and HiBit confirmation (AID 1347412); details: iHSKM muscle cells + IFN-b, HiBiT or CellTiter-Glo, 24 h; further: potency means the concentration at half of the fitted maximal effect; nearly all actives have a fitted effect of over 60% in size
# Method in brief: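 After 24 h with human IFN-beta (4 ng/ml) and compound titrations (top 46 uM final, 1:3, 12 points), HLA-B HiBit myoblasts were lysed for either Nano-Glo HiBiT luminescence or CellTiter Glo viability on paired plates.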
# [3] = target: Cytochrome P450 2D6 (Homo sapiens) (UniProt P10635); assay: Cytochrome P450 family 2 subfamily D member 6 (CYP2D6) small molecule antagonists: luciferase biochemical (cell-free) qHTS assay (AID 1645840; active means well fitted curve in the direction sought with a large enough effect in the repeat runs; an effect the other way counts as inactive or inconclusive; further: nearly all actives have a fitted effect of over 55% in size; further: potency means the concentration at half of the fitted maximal effect)
# Cytochrome P450 2D6 (Homo sapiens), sequence (P10635 whole entry, looked up): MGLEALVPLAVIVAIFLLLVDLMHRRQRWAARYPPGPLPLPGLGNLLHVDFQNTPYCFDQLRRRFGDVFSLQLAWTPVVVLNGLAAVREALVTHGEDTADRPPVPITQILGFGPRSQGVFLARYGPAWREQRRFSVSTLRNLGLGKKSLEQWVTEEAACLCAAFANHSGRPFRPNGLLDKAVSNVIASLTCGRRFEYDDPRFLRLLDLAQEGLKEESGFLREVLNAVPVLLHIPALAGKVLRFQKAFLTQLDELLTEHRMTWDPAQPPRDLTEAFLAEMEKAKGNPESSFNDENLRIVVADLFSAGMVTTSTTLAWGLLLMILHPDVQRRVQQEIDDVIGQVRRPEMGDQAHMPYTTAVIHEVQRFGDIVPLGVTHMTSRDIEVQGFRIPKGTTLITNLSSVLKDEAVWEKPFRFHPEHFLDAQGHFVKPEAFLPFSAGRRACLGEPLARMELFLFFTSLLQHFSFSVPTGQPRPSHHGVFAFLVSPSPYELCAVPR
# Method in brief: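 P450-Glo CYP2D6 system: proluciferin substrate converted by enzyme to luciferin, read by luminescence proportional to activity. Enzyme-substrate mix with compound 10 min at room temperature, then NADPH regeneration 1 h before detection reagent.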
# [4] = target: Cytochrome P450 2C9 (Homo sapiens) (UniProt P11712); assay: Cytochrome P450 family 2 subfamily C member 9 (CYP2C9) small molecule antagonists: luciferase biochemical (cell-free) qHTS assay (AID 1645842; active means well fitted curve in the direction sought with a large enough effect in the repeat runs; an effect the other way counts as inactive or inconclusive; further: nearly all actives have a fitted effect of over 55% in size; further: potency means the concentration at half of the fitted maximal effect)
# Cytochrome P450 2C9 (Homo sapiens), sequence (P11712 whole entry, looked up): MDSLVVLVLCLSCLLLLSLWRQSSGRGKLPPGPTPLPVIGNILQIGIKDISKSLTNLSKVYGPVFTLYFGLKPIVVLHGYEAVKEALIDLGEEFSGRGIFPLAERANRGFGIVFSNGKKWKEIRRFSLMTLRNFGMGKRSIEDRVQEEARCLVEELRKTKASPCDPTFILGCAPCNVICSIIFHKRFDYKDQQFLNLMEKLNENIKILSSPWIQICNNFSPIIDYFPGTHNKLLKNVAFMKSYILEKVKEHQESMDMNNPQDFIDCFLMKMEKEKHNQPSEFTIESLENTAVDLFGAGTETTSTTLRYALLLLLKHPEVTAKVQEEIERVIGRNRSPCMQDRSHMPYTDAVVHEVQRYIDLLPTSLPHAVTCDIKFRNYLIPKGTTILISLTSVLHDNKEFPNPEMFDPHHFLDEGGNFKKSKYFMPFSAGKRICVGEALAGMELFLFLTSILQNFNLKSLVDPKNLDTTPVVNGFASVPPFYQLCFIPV
# Method in brief: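 P450-Glo CYP2C9 system: proluciferin substrate with enzyme in mix containing 0.4% BSA, 10 min at room temperature, then NADPH regeneration solution added and incubated 1 h at 37C. Detection reagent stopped reaction; luminescence read after 20 min as RLU.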
# CAOV3 = assay: Primary qHTS to identify gynecologic anti-cancer compounds using libraries of approved drugs and bioactive compounds (AID 1345084); details: Gynecologic cancer cell panel viability, ATPlite luminescence, 48 h; series mostly up to 57.5 µM; further: nearly all actives have a fitted effect of over 55% in size; further: potency means the concentration at half of the fitted maximal effect
# Method in brief: (§1)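 Five-point cytotoxicity, 48 h drug exposure at 37 C, 5% CO2, on cells seeded 16 h beforehand. ATP content read by ATPlite luminescence.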
# Es-2 = assay: as above; details: Gynecologic cancer cell panel viability, ATPlite luminescence, 48 h; series mostly up to 57.5 µM
# Method in brief: as §1
# [5] = target: Catechol O-methyltransferase (Homo sapiens) (UniProt P21964); assay: Confirmatory Screen for Target Class Profiling of Small Molecule Inhibitors of Methyltransferases (AID 1745852); details: MTase-Glo luminescence, SAH detection, recombinant enzyme; measured here: COMT max response; stronger effect = lower value
# Catechol O-methyltransferase (Homo sapiens), sequence (P21964 whole entry, looked up): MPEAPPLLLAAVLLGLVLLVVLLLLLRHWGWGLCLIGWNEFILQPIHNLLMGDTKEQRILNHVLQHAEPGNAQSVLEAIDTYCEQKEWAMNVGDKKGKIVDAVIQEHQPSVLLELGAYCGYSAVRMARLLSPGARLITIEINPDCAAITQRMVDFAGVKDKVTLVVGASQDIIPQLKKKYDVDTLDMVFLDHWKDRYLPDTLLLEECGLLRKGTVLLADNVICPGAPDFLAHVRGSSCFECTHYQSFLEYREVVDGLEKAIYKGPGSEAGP
# [6] = target: Guanidinoacetate N-methyltransferase (Homo sapiens) (UniProt Q14353); assay: as above; details: activity change, negative = inhibition: at 57.3 µM (top of the series) unless noted
# [7] = target: Nicotinamide N-methyltransferase (Homo sapiens) (UniProt P40261); assay: as above; details: MTase-Glo luminescence, SAH detection, recombinant enzyme; measured here: NNMT max response; stronger effect = lower value
# Nicotinamide N-methyltransferase (Homo sapiens), sequence (P40261 whole entry, looked up): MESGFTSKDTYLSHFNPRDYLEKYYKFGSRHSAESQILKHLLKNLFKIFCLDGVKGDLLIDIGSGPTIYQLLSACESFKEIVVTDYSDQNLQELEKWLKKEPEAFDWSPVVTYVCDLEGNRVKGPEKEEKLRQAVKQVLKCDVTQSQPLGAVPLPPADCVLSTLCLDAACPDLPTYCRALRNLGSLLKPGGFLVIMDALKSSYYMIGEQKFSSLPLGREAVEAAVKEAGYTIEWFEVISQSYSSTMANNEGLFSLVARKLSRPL
# [8] = target: Phenylethanolamine N-methyltransferase (Homo sapiens) (UniProt P11086); assay: as above; details: MTase-Glo luminescence, SAH detection, recombinant enzyme; measured here: PNMT max response; stronger effect = lower value
# Phenylethanolamine N-methyltransferase (Homo sapiens), sequence (P11086 whole entry, looked up): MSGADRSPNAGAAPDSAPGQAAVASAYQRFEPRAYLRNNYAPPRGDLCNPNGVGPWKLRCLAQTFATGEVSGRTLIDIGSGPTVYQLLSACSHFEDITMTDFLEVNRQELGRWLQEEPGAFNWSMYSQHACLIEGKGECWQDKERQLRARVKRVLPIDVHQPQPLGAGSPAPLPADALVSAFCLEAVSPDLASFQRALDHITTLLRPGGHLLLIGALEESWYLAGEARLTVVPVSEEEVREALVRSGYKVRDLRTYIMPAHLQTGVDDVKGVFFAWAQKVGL
# C33A = assay: Primary qHTS to identify gynecologic anti-cancer compounds using libraries of approved drugs and bioactive compounds (AID 1345084); details: Gynecologic cancer cell panel viability, ATPlite luminescence, 48 h; series mostly up to 57.5 µM; further: nearly all actives have a fitted effect of over 55% in size; further: potency means the concentration at half of the fitted maximal effect
# Method in brief: as §1
# OV90 = assay: as above; details: Gynecologic cancer cell panel viability, ATPlite luminescence, 48 h; series mostly up to 57.5 µM
# Method in brief: as §1
# CASKI = assay: as above; details: Gynecologic cancer cell panel viability, ATPlite luminescence, 48 h; series mostly up to 57.5 µM
# Method in brief: as §1
# PA-1 = assay: as above; details: Gynecologic cancer cell panel viability, ATPlite luminescence, 48 h; series mostly up to 57.5 µM
# Method in brief: as §1
# SKOV3 = assay: as above; details: Gynecologic cancer cell panel viability, ATPlite luminescence, 48 h; series mostly up to 57.5 µM
# Method in brief: as §1
# [9] = qHTS to identify inhibitors of the type 1 interferon - major histocompatibility complex class I in skeletal muscle: primary screen against the NCATS Mechanism Interrogation Plate v5.0 (MIPE) Libary (AID 1347411); further: potency means the concentration at half of the fitted maximal effect; nearly all actives have a fitted effect of over 65% in size
# Method in brief: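 HLA-B HiBit myoblasts, dexamethasone-free medium + 4 ng/ml IFN-b, 24 h compound, 11-pt 1:3 from 46 uM final. Readout: Nano-Glo HiBiT lytic luminescence after 10 min lysis, RT.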
structure (smiles),measurement,setting,value
CN(C)CC(=O)Nc1ccc2[nH]c(=O)c3ccccc3c2c1,outcome,[1],inactive
COc1cc2nc(-c3cc(F)ccc3O)nc(N[C@@H]3CNC[C@H]3C(C)(C)O)c2cc1OC,Potency,[2]; HiBiT,8.83 µM (active)
same,Potency,[2]; Viability,31.3 µM (active)
CCOC(=O)c1cnn(-c2ccc(NC(=O)C(Cl)=C(Cl)Cl)cc2)c1C(F)(F)F,Potency,[3],15.1 µM (active)
same,Potency,[4],6.74 µM (active)
same,Potency,CAOV3,6.31 µM (active)
same,Potency,Es-2,inactive
COc1cc2nc(N3CCN(C)CC3)nc(NC3CCN(Cc4ccccc4)CC3)c2cc1OC,activity,[5],-1.25%
same,"activity change, negative = inhibition",[6],9.72%
same,activity,[7],-9.04%
same,activity,[8],0.903%
same,Potency,C33A,inactive
same,Potency,OV90,22.4 µM (active)
O=C(O)c1ccc(O)c2ncc(N3CCCN(CCc4cccc5ccccc45)CC3)cc12,activity,[5],15.8%
same,"activity change, negative = inhibition",[6],8.48%
same,activity,[7],-19.7%
same,activity,[8],-64.3%
same,Potency,CASKI,inactive
Fc1ccc(C2CCNC[C@H]2COc2ccc3c(c2)OCO3)cc1 (stereo not given in full),Potency,Es-2,22.4 µM (active)
same,Potency,PA-1,inactive
CCOc1cc(CNC2CCCC2)cc(Cl)c1OCc1ccc(Cl)cc1,Potency,[3],1.51 µM (active)
same,Potency,[4],19 µM (active)
same,Potency,CAOV3,22.4 µM (active)
CC(=O)N1c2ccc(-c3ccc(C(=O)O)cc3)cc2C(Nc2ccc(Cl)cc2)CC1C (stereo not given),Potency,[3],inactive
same,Potency,[4],8.49 µM (active)
same,Potency,C33A,inactive
same,Potency,SKOV3,3.98 µM (active)
C[C@@H]1CCNC(=O)c2cc3ccc(C(=O)Nc4nc5ccccc5n4CCCN(C)C)cc3n21,Potency,[4],inactive
same,Potency,CAOV3,25.1 µM (active)
same,Potency,Es-2,inactive
same,Potency,PA-1,inactive
COc1ccc(NC(=O)N2CCc3c2ccc2ccccc32)cc1N1CCN(C)CC1,Potency,[3],19 µM (active)
same,Potency,CASKI,inactive
same,Potency,Es-2,inactive
same,Potency,OV90,inactive
CCCc1c(C(C)C)nc(C(C)C)c([C@@H](C)O)c1-c1ccc(F)cc1O,Potency,[3],2.39 µM (active)
same,Potency,CASKI,inactive
same,Potency,Es-2,inactive
same,Potency,OV90,inactive
same,Potency,PA-1,inactive
NC(=Nc1ccc(CCNCc2cccc(Cl)c2)cc1)c1cccs1,Potency,[3],0.477 µM (active)
same,Potency,[4],12 µM (active)
same,Potency,Es-2,inactive
same,Potency,PA-1,inactive
CCOP(=O)(Cc1ccc(C(=O)Nc2ccc(Br)cc2C#N)cc1)OCC,Potency,CASKI,inactive
same,Potency,Es-2,inactive
same,Potency,OV90,inactive
same,Potency,PA-1,inactive
COc1ccc2c3ccnc4ccc(=O)n(c2c1)c43,Potency,C33A,inactive
same,Potency,OV90,inactive
same,Potency,PA-1,25.1 µM (active)
N#Cc1ccc(-c2ccc(NC(=O)Nc3ccc(-c4ccnc5nc[nH]c45)cc3)cc2)cc1,Potency,C33A,5.01 µM (active)
C=C1C(=O)O[C@H]2[C@H]1[C@@H](OC(=O)/C(C)=C\C)C[C@]1(C)O[C@@H]1[C@H]1O[C@H]1C(=C)[C@H]2O,Potency,Es-2,11.2 µM (active)
same,Potency,OV90,inactive
same,Potency,PA-1,12.6 µM (active)
OC(CNCCc1c[nH]c2ccccc12)Cn1c2ccccc2c2ccccc21 (stereo not given),Potency,[3],0.268 µM (active)
same,Potency,Es-2,inactive
same,Potency,OV90,inactive
same,Potency,PA-1,inactive
Cc1c(C(=O)NCCCO)cnn1-c1nc(-c2cccc(C(F)(F)F)c2)cs1,Potency,C33A,inactive
same,Potency,Es-2,inactive
same,Potency,OV90,inactive
same,Potency,PA-1,inactive
c1ccc(Cn2c(-c3ccc(OCC(C4CCNCC4)n4c(-c5ccccc5)nc5ccccc54)cc3)nc3ccccc32)cc1 (stereo not given),activity,[5],-14.2%
same,"activity change, negative = inhibition",[6],-5.98%
same,activity,[7],-61.3%
same,activity,[8],-1.77%
same,Potency,CASKI,inactive
same,Potency,Es-2,inactive
same,Potency,OV90,inactive
same,Potency,PA-1,inactive
COc1cc(N2CCN(C)CC2)ccc1Nc1nccc(-c2cn(C)c3cnccc23)n1,Potency,[3],inactive
same,Potency,[4],inactive
same,Potency,SKOV3,12.6 µM (active)
C=CC(=O)Nc1cccc(Nc2nc(Nc3ccc(Oc4ccnc(C(=O)NC)c4)cc3)ncc2F)c1,Potency,[9],18.6 µM (active)
same,Potency,[4],1.51 µM (active)
same,activity,[5],-5.97%
same,"activity change, negative = inhibition",[6],-5.15%
same,activity,[7],-53.4%
same,activity,[8],-10.6%
same,Potency,C33A,inactive
same,Potency,CASKI,inactive
same,Potency,OV90,inactive
COc1ccc(-c2cc(C(O)C3CCCCN3)c3ccccc3n2)cc1 (stereo not given),Potency,[4],10.7 µM (active)
same,Potency,OV90,31.6 µM (active)
same,Potency,SKOV3,28.2 µM (active)
COC1CC(=O)C23C(=O)NC(CC(C)C)C2C(C)C(C)=CC3/C=C(\C)CCC(O)C1O (stereo not given),Potency,CASKI,inactive
same,Potency,Es-2,inactive
same,Potency,OV90,inactive
same,Potency,SKOV3,inactive
N#Cc1ccc2c(c1)CCN(CCC1CCC(NC(=O)c3ccnc4ccccc34)CC1)C2 (stereo not given),Potency,CAOV3,inactive
same,Potency,CASKI,inactive
same,Potency,Es-2,inactive
same,Potency,PA-1,inactive
same,Potency,SKOV3,22.4 µM (active)
CCN1CCC[C@@H]1CNC(=O)c1ccc2c(c1)NC(=O)/C(=C/c1ccccc1F)S2,Potency,[4],12 µM (active)
same,activity,[5],-24.5%
same,"activity change, negative = inhibition",[6],-8.4%
same,activity,[7],-32%
same,activity,[8],-20.2%
same,Potency,C33A,inactive
same,Potency,Es-2,inactive
CC1CCC2(NC1)OC1CC3C4CC=C5CC(O[C@@H]6O[C@H](CO)[C@@H](O[C@@H]7O[C@@H](C)[C@H](O)[C@@H](O)[C@H]7O)[C@H](O)[C@H]6O[C@@H]6O[C@@H](C)[C@H](O)[C@@H](O)[C@H]6O)CCC5(C)C4CCC3(C)C1C2C (stereo not given in full),"activity change, negative = cytotoxicity",CASKI,-25.1% [at 11.6 µM] (inactive)
CC(C)COc1ccc(CNC(=O)N(Cc2ccc(F)cc2)C2CCN(C)CC2)cc1,Potency,[3],5.35 µM (active)
same,Potency,C33A,inactive
CC1(C)CC[C@]2(C(=O)OC3OC(CO)C(O)C(O)C3O)CC[C@]3(C)C(=CCC4[C@@]5(C)CC[C@H](OC6OC(C(=O)O)C(O)C(O)C6O)C(CO)(CO)C5CC[C@]43C)[C@@H]2C1 (stereo not given in full),"activity change, negative = cytotoxicity",OV90,-19.7% [at 11.6 µM] (inactive)
same,Potency,PA-1,3.16 µM (active)
FC(F)(F)c1ccc(CNc2ccc(Cc3c[nH]c4ncccc34)cn2)cc1,Potency,[3],0.19 µM (active)
same,Potency,[4],1.2 µM (active)
same,Potency,CAOV3,inactive
same,Potency,Es-2,inactive
same,Potency,OV90,inactive
CC(=O)Nc1nc2c(Oc3cc(-c4ccc(C(F)(F)F)cc4)ncn3)cccc2s1,Potency,C33A,inactive
O=C(C1=CCN2c3c(cccc31)OC[C@H]2CN1CCOCC1)c1cccc2ccccc12,Potency,CASKI,inactive
COc1ccccc1-c1cc(Nc2cccc(CS(N)(=O)=O)c2)ncn1,Potency,[3],inactive
same,Potency,[4],9.52 µM (active)
same,Potency,PA-1,22.4 µM (active)
Cn1cnc(-c2nccc3c(=O)[nH]c(OCCCC(F)(F)F)nc23)c1,Potency,C33A,inactive
same,Potency,CASKI,inactive
same,Potency,SKOV3,6.31 µM (active)
